Laboratory results taken from the supplement of paper PMC10849652.
Of roughly 7,900 targets only a part is listed; those with a hit were picked by preference. About 0.6% of all pairs of compound and target were hits. Unmarked numbers belong to inactive results.

Columns and labels:
Test in all cases: log2 fold change, soluble protein after heating vs DMSO (PISA); higher = thermal stabilisation; K562 cells, 10 uM, 30 min; active = over 0.2 and 3.5 SD of the protein, either way, in both replicates (recomputed)
[1] = compound: CC[C@@H]1C(=O)N(C)c2cnc(Nc3ccc(C(=O)NC4CCN(C)CC4)cc3OC)nc2N1C1CCCC1
Outline: (§1)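 Soluble protein was quantified by TMTpro 16plex LC-MS/MS after channel sums were equalised. It was obtained as the supernatant after 21,000xg for 90 min from pooled aliquots of K562 cells (2×10^6 cells/mL, 10 μM compound, 30 min) heated for 3 min across 48°C-58°C and extracted in PBS with 0.5% NP-40 at 4°C. Thermal stability values are relative to control samples and come from duplicates. They are given as log2 fold changes.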

volasertib = compound: CC[C@@H]1C(=O)N(C)c2cnc(Nc3ccc(C(=O)N[C@H]4CC[C@H](N5CCN(CC6CC6)CC5)CC4)cc3OC)nc2N1C(C)C [volasertib]
Outline: as §1

[2] = compound: CC[C@H](C)N1C=C(C2=C(C=C(C=C21)C3=CN=C(C=C3)N4CCNCC4)C(=O)NCC5=C(C=C(NC5=O)C)C)C
Outline: as §1

epoxomicin = compound: CC[C@H](C)[C@@H](C(=O)N[C@@H]([C@@H](C)O)C(=O)N[C@@H](CC(C)C)C(=O)[C@]1(CO1)C)NC(=O)[C@H]([C@@H](C)CC)N(C)C(=O)C [epoxomicin]
Outline: as §1

[3] = compound: CCn1c(C(=O)N(C2CC2)C2CC2)cc2c3c(ncn3C)c(Nc3cc(C)n(C)n3)nc21
Outline: as §1

[4] = compound: CN(C)CC(=O)Nc1ccc2[nH]c(=O)c3ccccc3c2c1
Outline: as §1

rosiglitazone = compound: CN(CCOC1=CC=C(C=C1)C[C@H]2C(=O)NC(=O)S2)C3=CC=CC=N3 (racemic) [rosiglitazone]
Outline: as §1

[5] = compound: CN1C2=C(C3=C1C(=O)N(N=C3)CC4=CC(=CC=C4)N)SC(=C2)S(=O)C
Outline: as §1

saracatinib = compound: CN1CCN(CCOc2cc(OC3CCOCC3)c3c(Nc4c(Cl)ccc5c4OCO5)ncnc3c2)CC1 [saracatinib]
Outline: as §1

sotrastaurin = compound: CN1CCN(c2nc(C3=C(c4c[nH]c5ccccc45)C(=O)NC3=O)c3ccccc3n2)CC1 [sotrastaurin]
Outline: as §1

alvocidib = compound: CN1CC[C@H](c2c(O)cc(O)c3c(=O)cc(-c4ccccc4Cl)oc23)[C@H](O)C1 [alvocidib]
Outline: as §1

Tubastatin A = compound: CN1CCc2c(c3ccccc3n2Cc2ccc(C(=O)NO)cc2)C1 [Tubastatin A]
Outline: as §1

[6] = compound: CNC(=O)C1=CC=CC=C1NC2=NC(=NC=C2Cl)NC3=C(C=C(C=C3)N4CCOCC4)OC
Outline: as §1

defactinib = compound: CNC(=O)c1ccc(Nc2ncc(C(F)(F)F)c(NCc3nccnc3N(C)S(C)(=O)=O)n2)cc1 [defactinib]
Outline: as §1

rucaparib = compound: CNCc1ccc(-c2[nH]c3cc(F)cc4c3c2CCNC4=O)cc1 [rucaparib]
Outline: as §1

[7] = compound: CNc1nc(-c2ccc3c(N)n[nH]c3c2)cc(N2C[C@@H](C(=O)NC3CCCCC3)CC[C@H]2C)n1
Outline: as §1

encorafenib = compound: COC(=O)N[C@@H](C)CNc1nccc(-c2cn(C(C)C)nc2-c2cc(Cl)cc(NS(C)(=O)=O)c2F)n1 [encorafenib]
Outline: as §1

[8] = compound: COC(=O)[C@H](CCSC)NC(=O)C1=C(C=C(C=C1)NC[C@H](CS)N)C2=CC=CC=C2
Outline: as §1

[9] = compound: CCn1cc(-c2ccnc3[nH]c(-c4cccc(CN(C)C)c4)cc23)c(-c2ccc(NC(=O)N(C)C)cc2)n1
Outline: as §1

[10] = compound: CN1CCC(CNc2ccc3ncc(-c4cccc(OC(F)(F)F)c4)n3n2)CC1
Outline: as §1

UniProt P21695, sequence (P21695 whole entry, looked up): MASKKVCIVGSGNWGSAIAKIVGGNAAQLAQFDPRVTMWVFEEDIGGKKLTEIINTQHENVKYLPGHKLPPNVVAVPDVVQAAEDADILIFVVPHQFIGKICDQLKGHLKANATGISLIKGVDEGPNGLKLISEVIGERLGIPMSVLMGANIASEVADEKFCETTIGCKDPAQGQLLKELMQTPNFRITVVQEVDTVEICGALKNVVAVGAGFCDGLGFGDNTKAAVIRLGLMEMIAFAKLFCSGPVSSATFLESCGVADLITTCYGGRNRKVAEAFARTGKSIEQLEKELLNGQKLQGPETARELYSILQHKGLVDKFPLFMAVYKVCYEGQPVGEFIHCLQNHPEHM
UniProt Q14956, sequence (Q14956 whole entry, looked up): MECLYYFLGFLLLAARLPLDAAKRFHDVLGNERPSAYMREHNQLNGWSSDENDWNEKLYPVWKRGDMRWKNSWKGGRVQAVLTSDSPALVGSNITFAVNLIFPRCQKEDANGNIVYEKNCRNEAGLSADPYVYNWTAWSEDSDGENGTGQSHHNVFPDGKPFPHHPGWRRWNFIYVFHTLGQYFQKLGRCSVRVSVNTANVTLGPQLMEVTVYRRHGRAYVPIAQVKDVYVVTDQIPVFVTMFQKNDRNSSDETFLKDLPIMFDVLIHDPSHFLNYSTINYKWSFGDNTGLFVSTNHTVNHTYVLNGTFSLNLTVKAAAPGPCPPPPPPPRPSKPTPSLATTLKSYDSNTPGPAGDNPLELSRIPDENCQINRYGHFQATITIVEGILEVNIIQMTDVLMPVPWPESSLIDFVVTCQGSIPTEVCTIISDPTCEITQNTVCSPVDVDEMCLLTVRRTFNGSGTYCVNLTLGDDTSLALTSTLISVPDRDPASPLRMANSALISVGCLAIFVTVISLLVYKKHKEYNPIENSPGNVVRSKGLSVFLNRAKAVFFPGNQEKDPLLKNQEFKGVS
UniProt O14526, sequence (O14526 whole entry, looked up): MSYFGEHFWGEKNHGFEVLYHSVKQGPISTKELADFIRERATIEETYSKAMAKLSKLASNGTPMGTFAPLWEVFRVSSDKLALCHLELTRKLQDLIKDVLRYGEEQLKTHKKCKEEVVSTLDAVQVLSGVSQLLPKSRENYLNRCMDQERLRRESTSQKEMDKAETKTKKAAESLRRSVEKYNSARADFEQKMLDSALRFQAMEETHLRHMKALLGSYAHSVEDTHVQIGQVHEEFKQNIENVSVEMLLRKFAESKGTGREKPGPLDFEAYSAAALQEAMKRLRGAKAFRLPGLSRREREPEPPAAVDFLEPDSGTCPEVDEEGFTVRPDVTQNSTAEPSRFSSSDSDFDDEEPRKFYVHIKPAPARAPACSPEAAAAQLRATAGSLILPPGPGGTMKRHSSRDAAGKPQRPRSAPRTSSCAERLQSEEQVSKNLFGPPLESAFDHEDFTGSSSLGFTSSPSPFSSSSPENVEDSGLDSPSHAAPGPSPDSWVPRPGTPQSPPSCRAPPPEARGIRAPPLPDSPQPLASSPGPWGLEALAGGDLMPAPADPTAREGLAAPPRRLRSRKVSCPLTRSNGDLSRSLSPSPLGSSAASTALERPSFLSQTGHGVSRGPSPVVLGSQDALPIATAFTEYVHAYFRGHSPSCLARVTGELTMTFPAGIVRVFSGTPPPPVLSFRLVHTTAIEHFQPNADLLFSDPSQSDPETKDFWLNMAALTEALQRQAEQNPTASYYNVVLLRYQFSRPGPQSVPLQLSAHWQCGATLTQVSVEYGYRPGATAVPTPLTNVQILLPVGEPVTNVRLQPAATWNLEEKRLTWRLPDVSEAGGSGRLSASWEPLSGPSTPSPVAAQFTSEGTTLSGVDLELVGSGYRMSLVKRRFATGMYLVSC
UniProt Q4ZG55, sequence (Q4ZG55 whole entry, looked up): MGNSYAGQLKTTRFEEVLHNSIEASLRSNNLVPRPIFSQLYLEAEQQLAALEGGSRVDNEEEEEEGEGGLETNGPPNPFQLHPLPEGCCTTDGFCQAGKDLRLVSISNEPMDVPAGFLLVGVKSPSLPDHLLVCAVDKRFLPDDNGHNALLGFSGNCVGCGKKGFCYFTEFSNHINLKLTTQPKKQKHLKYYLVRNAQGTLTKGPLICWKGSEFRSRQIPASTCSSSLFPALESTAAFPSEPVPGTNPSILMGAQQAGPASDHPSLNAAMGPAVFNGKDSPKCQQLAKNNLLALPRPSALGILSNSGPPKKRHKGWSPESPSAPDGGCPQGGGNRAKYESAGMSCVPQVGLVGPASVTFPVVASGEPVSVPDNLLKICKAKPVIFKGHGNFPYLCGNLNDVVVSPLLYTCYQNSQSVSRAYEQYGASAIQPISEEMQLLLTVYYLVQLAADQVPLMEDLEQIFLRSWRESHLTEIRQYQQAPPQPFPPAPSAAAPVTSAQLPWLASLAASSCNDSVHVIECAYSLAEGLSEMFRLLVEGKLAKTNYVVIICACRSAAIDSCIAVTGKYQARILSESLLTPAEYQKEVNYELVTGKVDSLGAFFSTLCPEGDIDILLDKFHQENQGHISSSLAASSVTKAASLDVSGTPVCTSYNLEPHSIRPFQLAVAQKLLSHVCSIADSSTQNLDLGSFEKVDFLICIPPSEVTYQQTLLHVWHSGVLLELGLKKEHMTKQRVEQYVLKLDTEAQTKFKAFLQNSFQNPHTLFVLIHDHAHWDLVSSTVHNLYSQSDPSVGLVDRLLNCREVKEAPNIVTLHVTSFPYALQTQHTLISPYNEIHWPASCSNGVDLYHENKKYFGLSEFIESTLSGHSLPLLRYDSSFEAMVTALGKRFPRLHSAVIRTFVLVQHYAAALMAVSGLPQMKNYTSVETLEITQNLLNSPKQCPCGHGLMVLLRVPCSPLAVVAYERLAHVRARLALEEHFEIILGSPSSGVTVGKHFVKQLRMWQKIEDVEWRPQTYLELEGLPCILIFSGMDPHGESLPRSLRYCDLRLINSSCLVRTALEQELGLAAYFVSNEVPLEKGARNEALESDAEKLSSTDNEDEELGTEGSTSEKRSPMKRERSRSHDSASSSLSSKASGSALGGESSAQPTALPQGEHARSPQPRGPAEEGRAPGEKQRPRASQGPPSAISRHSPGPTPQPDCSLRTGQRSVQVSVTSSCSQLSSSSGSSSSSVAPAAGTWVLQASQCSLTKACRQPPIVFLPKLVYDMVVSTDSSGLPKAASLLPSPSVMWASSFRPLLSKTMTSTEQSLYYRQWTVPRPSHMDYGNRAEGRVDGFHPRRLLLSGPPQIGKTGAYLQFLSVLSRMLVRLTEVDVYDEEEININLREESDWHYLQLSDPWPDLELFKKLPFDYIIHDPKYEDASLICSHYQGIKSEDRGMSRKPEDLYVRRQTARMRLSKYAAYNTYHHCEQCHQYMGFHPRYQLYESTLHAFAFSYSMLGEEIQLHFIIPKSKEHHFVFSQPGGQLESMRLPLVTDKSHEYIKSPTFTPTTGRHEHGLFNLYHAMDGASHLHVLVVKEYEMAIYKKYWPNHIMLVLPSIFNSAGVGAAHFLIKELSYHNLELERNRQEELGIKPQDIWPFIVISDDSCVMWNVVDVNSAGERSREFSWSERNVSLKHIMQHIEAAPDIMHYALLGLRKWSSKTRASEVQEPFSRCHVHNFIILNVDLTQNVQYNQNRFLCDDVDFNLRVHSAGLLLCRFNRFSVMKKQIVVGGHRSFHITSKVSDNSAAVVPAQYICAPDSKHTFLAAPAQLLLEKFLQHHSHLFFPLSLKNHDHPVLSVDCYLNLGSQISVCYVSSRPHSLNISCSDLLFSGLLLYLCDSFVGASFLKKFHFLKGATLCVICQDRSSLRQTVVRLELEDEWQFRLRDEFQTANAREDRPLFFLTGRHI
UniProt O14976, sequence (O14976 whole entry, looked up): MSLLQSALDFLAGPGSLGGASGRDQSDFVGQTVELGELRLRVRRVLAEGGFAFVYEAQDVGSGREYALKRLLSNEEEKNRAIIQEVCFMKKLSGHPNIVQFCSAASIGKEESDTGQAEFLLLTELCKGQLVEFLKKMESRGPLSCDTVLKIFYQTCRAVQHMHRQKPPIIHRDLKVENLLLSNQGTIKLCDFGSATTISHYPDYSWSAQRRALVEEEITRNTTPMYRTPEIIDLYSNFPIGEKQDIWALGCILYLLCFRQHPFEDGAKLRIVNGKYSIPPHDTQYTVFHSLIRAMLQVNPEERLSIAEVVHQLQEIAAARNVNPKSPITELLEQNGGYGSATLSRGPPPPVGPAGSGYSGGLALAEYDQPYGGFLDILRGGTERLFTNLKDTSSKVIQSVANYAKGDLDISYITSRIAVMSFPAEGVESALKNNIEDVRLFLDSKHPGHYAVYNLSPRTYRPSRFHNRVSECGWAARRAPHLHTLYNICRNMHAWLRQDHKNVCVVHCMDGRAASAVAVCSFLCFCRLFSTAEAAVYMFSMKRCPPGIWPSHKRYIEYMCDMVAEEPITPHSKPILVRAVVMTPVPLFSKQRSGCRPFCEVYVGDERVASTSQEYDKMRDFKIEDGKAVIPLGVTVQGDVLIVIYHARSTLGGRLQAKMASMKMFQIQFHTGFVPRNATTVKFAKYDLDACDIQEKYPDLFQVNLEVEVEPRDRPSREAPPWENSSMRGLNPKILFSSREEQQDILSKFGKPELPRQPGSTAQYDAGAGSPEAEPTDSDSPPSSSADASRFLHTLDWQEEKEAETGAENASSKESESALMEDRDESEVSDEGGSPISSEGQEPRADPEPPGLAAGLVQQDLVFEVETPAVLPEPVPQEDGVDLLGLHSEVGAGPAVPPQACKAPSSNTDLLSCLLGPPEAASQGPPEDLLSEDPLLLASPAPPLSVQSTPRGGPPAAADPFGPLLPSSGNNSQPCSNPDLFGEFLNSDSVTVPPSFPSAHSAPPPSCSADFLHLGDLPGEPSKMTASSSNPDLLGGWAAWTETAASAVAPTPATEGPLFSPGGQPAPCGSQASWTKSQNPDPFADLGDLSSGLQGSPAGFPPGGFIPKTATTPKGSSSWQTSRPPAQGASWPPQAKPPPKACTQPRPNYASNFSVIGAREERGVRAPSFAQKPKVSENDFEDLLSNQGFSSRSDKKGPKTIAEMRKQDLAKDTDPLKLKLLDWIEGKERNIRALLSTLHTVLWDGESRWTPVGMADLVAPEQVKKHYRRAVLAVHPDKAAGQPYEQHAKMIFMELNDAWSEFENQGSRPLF

Row | Target | log2 fold change [1] | log2 fold change (volasertib) | log2 fold change [2] | log2 fold change (epoxomicin) | log2 fold change [3] | log2 fold change [4] | log2 fold change (rosiglitazone) | log2 fold change [5] | log2 fold change (saracatinib) | log2 fold change (sotrastaurin) | log2 fold change (alvocidib) | log2 fold change (Tubastatin A) | log2 fold change [6] | log2 fold change (defactinib) | log2 fold change (rucaparib) | log2 fold change [7] | log2 fold change (encorafenib) | log2 fold change [8] | log2 fold change [9] | log2 fold change [10]
1 | GDE1 (UniProt Q9NZC3) | 0.033 | 0.053 | -0.092 | -0.046 | 0.002 | -0.049 | -0.003 | -0.016 | 0.029 | 0.051 | -0.059 | -0.316 (active) | -0.003 | -0.017 | 0.009 | 0.01 | -0.017 | 0.024 |  | 
2 | GAK (UniProt O14976) | 0.673 | 1.35 | -0.401 | -0.046 | 0.096 | 0.382 |  | -0.038 | 1.06 | -0.066 | 1.14 | 0.011 | 1.11 | 0.658 | 0.237 | 0.402 | -0.17 | -0.266 | 0.11 | 0.95
3 | HEATR5B (UniProt Q9P2D3) | -0.053 | -0.19 | 0.083 | -0.058 | -0.041 | -0.009 | 0.003 | -0.017 | 0.043 | 0.008 | -0.023 | 0.016 | 0.022 | -0.099 | 0.028 | 0.015 | 0.041 | -0.006 | 0.018 | -0.015
4 | GGA2 (UniProt Q9UJY4) | 0.022 | 0.059 | 0.038 | -0.033 | 0.005 | -0.021 | 0.083 | -0.02 | -0.054 | 0.053 | -0.034 | -0.088 | -0.025 | 0.025 | -0.064 | -0.054 | 0.068 | 0.122 |  | 
5 | GNG5 (UniProt P63218) | 0.105 | 0.033 | -0.117 | 0.556 (active) | 0.059 | -0.07 | -0.045 | -0.014 | 0.022 | 0.033 | 0.019 | 0.049 | 0.028 | -0.041 | -0.002 | -0.041 | -0.073 | -0.008 | 0.004 | 0.144
6 | FBXO6 (UniProt Q9NRD1) | 0.683 (active) | 0.696 (active) | 0.096 | -0.029 | -0.037 | 0.036 | 0.006 | 0.005 | 0.042 | -0.085 | -0.092 | -0.016 | 0.031 | -0.038 | -0.064 | 0.011 | 0.033 | -0.099 | -0.038 | 0.366 (active)
7 | FCHO1 (UniProt O14526) | -0.186 | -0.768 (active) | 0.168 | 0.05 | 0.067 | 0.112 |  | 0.025 | -0.064 | -0.162 | -0.049 | 0.007 | 0.043 | -0.042 | 0.248 | 0.054 | 0.101 | 0.046 |  | 
8 | GREB1 (UniProt Q4ZG55) |  |  |  | -0.081 | -0.108 | -0.095 |  |  |  | -0.175 | 0.123 | 0.264 | -0.113 | -0.008 |  |  |  | -0.112 |  | 
9 | FAT2 (UniProt Q9NYQ8) | 0.011 | 0.029 |  | -0.047 | -0.183 | -0.06 | -0.27 | -0.023 | -0.243 |  | 0.083 | 0.144 | -0.206 | 0.011 | -0.007 | 0.021 | 0.094 | 0.001 | -0.023 | 0.109
10 | HDAC10 (UniProt Q969S8) | -0.113 | -0.041 | 0.028 |  | -0.005 | 0.224 | 0.12 | -0.107 | -0.04 |  | 0.011 | 0.458 | 0.108 | 0.067 | 0.024 | -0.02 | 0.024 | -0.137 | -0.179 | 0.055
11 | GPD1 (UniProt P21695) |  | -0.161 | 0 | -0.205 | -0.23 | -0.045 | 0.027 | -0.126 | -0.005 | 0.065 | 0.131 | -0.027 | -0.298 | -0.072 |  | 0.05 |  | 0.016 | -0.011 | -0.183
12 | H3-3A (UniProt P84243) | -0.083 | -0.239 | 0.147 |  | -0.123 | -0.083 | 0.076 | 0.045 | -0.094 | -0.356 | -0.063 | 0.203 | 0.002 | 0 | 0.031 | 0.189 | 0.034 | 0.102 |  | 
13 | HBZ, A0A494C057 | 0.203 |  | -0.079 |  | -0.008 |  | -0.188 |  |  |  |  |  | 0.005 |  | -0.058 |  | -0.094 |  |  | 
14 | IGF2 isoform 3 (UniProt P01344) |  |  |  |  | -0.395 | -0.218 |  | 0.135 | 0.148 |  |  |  | -0.033 | 0.007 |  | -0.105 |  | 0.006 |  | 
15 | GPNMB (UniProt Q14956) | 0.206 |  |  | -0.191 | 0.149 |  |  |  |  |  |  |  | -0.221 |  | 0.007 |  | -0.25 |  |  | 
16 | GAB2 (UniProt Q9UQC2) | -0.203 | -0.009 |  | 0.065 | -0.085 | -0.016 |  | 0.002 | -0.164 | 0.029 | -0.053 | -0.024 | -0.575 | -0.194 | 0.162 | -0.137 | -0.023 | 0.116 | 0.034 | -0.458
17 | FIBP (UniProt O43427) | 0.164 | -0.093 |  | -0.023 | -0.026 | -0.043 | -0.012 | -0.072 | -0.074 | -0.05 | -0.01 | 0.07 | 0.002 | -0.046 | 0.395 (active) | -0.085 | 0.039 | 0.004 | -0.023 | -0.229
18 | FCF1 (UniProt Q9Y324) | 0.095 | 0.108 |  | -0.003 |  | -0.041 |  | 0.107 | -0.111 | -0.116 |  | 0.07 |  | 0.26 | 0.187 | 0.2 | 0.121 | -0.044 | 0.134 | 0.219
19 | GBE1 (UniProt Q04446) | 0.042 | -0.61 (active) |  | 0.168 | 0.016 | 0.058 | -0.128 | 0.071 | -0.252 |  | -0.084 | 0.055 | -0.027 | -0.195 | -0.132 | 0.076 | 0.062 | -0.034 |  | 
20 | GPS2 (UniProt Q13227) | 0.151 | -0.072 | 0.082 | 0.016 | -0.011 | 0.068 | 0.027 |  |  | -0.007 |  | 0.033 | 0.008 | -0.079 | 0.02 |  | 0.041 | -0.025 |  | 
21 | FUNDC1 (UniProt Q8IVP5) |  | 0.078 |  |  |  |  | -0.13 |  |  | 0.049 |  |  |  |  |  |  |  |  |  | 
